Reference: PubChem BioAssay (Tox21)
Records with an inconclusive call do not appear. Where a call stands in place of a potency, no number is given. Values without a mark were called inactive. Calls of active or inactive are those of the source. The call rests on the fitted dose curve; in most records, active means well fitted inhibition curve with a large enough effect in the repeat runs; inconclusive means weak or mixed curves; inactive means no such curve, though single readings can be large or run the other way.
Potency means the concentration at half of the fitted maximal effect.

What follows are compounds tested against Cytochrome P450 2D6 (Homo sapiens) (UniProt P10635) (assay: Cytochrome P450 Family 2 Subfamily D Member 6 (CYP2D6) small molecule antagonists: luciferase reporter qHTS assay (AID 1671196; further: nearly all actives have a fitted effect of over 50% in size)). Details: P450-Glo CYP2D6 enzyme assay, luciferin luminescence, 1 h; series mostly up to 115 µM.
Chain of Cytochrome P450 2D6 (Homo sapiens) (P10635 whole entry, looked up): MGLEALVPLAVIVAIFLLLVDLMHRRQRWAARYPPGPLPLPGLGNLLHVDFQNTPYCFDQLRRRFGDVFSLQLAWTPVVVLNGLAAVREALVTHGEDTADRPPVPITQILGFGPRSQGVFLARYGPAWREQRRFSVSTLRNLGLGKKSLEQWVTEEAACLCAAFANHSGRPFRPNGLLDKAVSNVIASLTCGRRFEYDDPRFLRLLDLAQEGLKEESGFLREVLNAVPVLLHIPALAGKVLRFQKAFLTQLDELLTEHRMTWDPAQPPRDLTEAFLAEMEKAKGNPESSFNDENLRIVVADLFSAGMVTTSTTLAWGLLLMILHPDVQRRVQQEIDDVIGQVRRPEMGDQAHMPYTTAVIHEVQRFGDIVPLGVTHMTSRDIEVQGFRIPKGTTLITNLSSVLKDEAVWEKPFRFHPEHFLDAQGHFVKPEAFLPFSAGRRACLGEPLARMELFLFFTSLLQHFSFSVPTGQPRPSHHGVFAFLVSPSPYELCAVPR
From the text: U.S. Tox21 Program National Center for Advancing Translational Sciences [NCATS] U.S. Environmental Protection Agency [EPA] National Institutes of Environmental Health Sciences [NIEHS] National Toxicology Program [NTP] U.S. Food and Drug Administration [FDA] Tox21 Assay Overview: Cytochrome P450 (CYP) enzymes are membrane-bound hemeproteins that play a key role in metabolism of drugs and xenobiotics. Evaluation of the effect of chemicals on CYP isozymes is useful to minimize the adverse drug reactions and toxicities in drug development process. Tox21 chemicals were tested for their effect on CYP enzyme activities by using P450-Glo (TM) screening systems (Promega Corporation, Madison, WI). These systems provide a luminescent method containing proluciferin substrates and are converted to luciferin products by CYP isozymes. The luciferin products formed are detected with a luciferin detection reagent, and the amount of light produced is proportional to CYP activity. P450-Glo (TM) CYP2D6 screening system (Catalog. No. V9890) was used to detect the compounds that interfere in CYP2D6 activity.
Tox21 Assay Protocol Summary: Two ul of enzyme-substrate mix was dispensed into medium binding white/solid 1536-well plates (Greiner Bio-One North America Inc., Monroe, NC) using a BioRaptr Flying Reagent Dispenser (FRD, Beckman Coulter, Brea, CA). […] The assay plates were incubated at room temperature for 10 min. Then 2 ul of NADPH regeneration solution was added to each well of the assay plates using an FRD and incubated at room temperature for 1 h. The reaction was stopped by adding 4 ul of detection reagent using an FRD and after 20 min incubation at room temperature the luminescence signal was measured using a ViewLux plate reader (Perkin Elmer, Shelton, CT). Data were expressed as relative luminescence units.
With `CCCCCCC(O)CCOC(C)=O` (stereo not given) the Potency was “inactive”. For `CCCCCCCC/C=C/C(=O)O`, the Potency was “inactive”. In the case of `CC(C)N=C=NC(C)C`, the Potency is reported as “inactive”. With `Cc1ccc(N(CC2=NCCN2)c2cccc(O)c2)cc1` the Potency was 0.776 µM (active). For `CCCCCCCCCCCCCCN(C)C`, the activity change, negative = inhibition was -19.3% [at 23.6 µM]. With `COC(C)(C)OC` the Potency was “inactive”. With `[Cl][Nd]([Cl])[Cl]` the Potency was “inactive”. `COC1CCC=CO1` (stereo not given) was tested, and the Potency was “inactive”. With `CCC(CO)(CO)CO` the Potency was “inactive”. With `O=[N+]([O-])c1ccc2ncccc2c1` the Potency was 31.8 µM (active). In the case of `CCCCCCOC(=O)CCCCC`, the Potency is reported as “inactive”. In the case of `Cc1ccccc1S(N)(=O)=O`, the Potency is reported as “inactive”. With `CCCOC(=O)c1c(Cl)c(Cl)c(Cl)c(Cl)c1C(=O)OCCC` the Potency was “inactive”. `BrC(Br)C(Br)Br` was tested, and the Potency was “inactive”. `Nc1nc(-c2ccc([N+](=O)[O-])cc2)cs1` was tested, and the Potency was “inactive”. `C1=CCC2CC=CC2C1` (stereo not given) was tested, and the Potency was “inactive”. For `O=C(c1ccccc1)C1CCC1`, the Potency was “inactive”. For `Cc1ccc2c(c1)CCCN2`, the Potency was 28.3 µM (active). `CCN(CC)C(=O)/C(C#N)=C/c1cc(O)c(O)c([N+](=O)[O-])c1` was tested, and the Potency was “inactive”. With `O=C(O)c1cc(Cl)cc(Cl)c1O` the Potency was “inactive”. With `CC1CCc2nccnc21` (stereo not given) the Potency was “inactive”. For `CCCCCCC(O)CCCCCCCCCCC(=O)OC` (stereo not given), the Potency was “inactive”. With `CCN(CC)c1ccc(C(=C2C=CC(=[N+](CC)CC)C=C2)c2ccc(S(=O)(=O)O)cc2S(=O)(=O)[O-])cc1` the Potency was 20 µM (active). For `O=C1c2ccccc2C(=O)c2c(O)ccc(O)c21`, the Potency was “inactive”. For `O=[N+]([O-])C1(Br)COCOC1`, the Potency was “inactive”. With `Cc1ccc(Nc2c(F)cccc2Cl)c(CC(=O)O)c1` the Potency was “inactive”. `CCCCCCCCCCCCCOS(=O)(=O)O` was tested, and the Potency was “inactive”. For `Nc1ccn([C@H]2CS[C@@H](CO)O2)c(=O)n1`, the Potency was “inactive”. With `Cc1cc([N+](=O)[O-])ccc1N` the Potency was 31.3 µM (active). In the case of `CCCCOC(=O)CCCCC(=O)OCCCC`, the Potency is reported as “inactive”. With `CCOC(=O)C(C)O` (stereo not given) the Potency was “inactive”. In the case of `O=CNNC=O`, the Potency is reported as “inactive”. `CN1C(CSCC(F)(F)F)Nc2cc(Cl)c(S(N)(=O)=O)cc2S1(=O)=O` (stereo not given) was tested, and the Potency was “inactive”. With `CCOCCC(=O)OCC` the Potency was “inactive”. In the case of `O=C1[C@@H]2[C@H]3CC[C@H](C3)[C@@H]2C(=O)N1CCCCN1CCN(c2ncccn2)CC1`, the Potency is reported as 12.3 µM (active). With `CCN(CC)CCNC(=O)c1cc(Cl)c(N)cc1OC` the Potency was 7.76 µM (active). `COc1ccc(-n2nc(C(F)F)cc2-c2ccc(S(C)=O)cc2)cc1` (stereo not given) was tested, and the Potency was 35.6 µM (active). With `COC(=O)CC(C(C)=O)C(=O)OC` (stereo not given) the Potency was “inactive”. In the case of `CCCCCCCCCCCCCCCCCC(=O)OCC(CC)CCCC` (stereo not given), the Potency is reported as “inactive”. In the case of `O=C(c1ccccc1)c1ccc(O)cc1`, the Potency is reported as 40.4 µM (active).
